Results reported in PubChem BioAssay AID1851 (National Center for Advancing Translational Sciences (NCATS), 2009).
The whole screen tested about 16,000 compounds, of which about 2,600 (16%) were called active. Roughly 20% stayed inconclusive and do not appear here. Calls follow the shape of the dose curve; as a rule, active = well fitted curve in the direction sought with a large enough effect; inconclusive = small, poorly fitted or top-dose-only effect, or effect the other way; inactive = no such curve, though single readings can be large or run the other way. Not all results are given here. Where a structure was tested more than once in an assay, its records may differ in their call. Square brackets hold non-standard residues; d marks the D form. Peptide text beside a SMILES is read from it. * marks the point of attachment. ξ: configuration not given here. Cbz = O=C(OCc1ccccc1)*; ξA = CC(N)C(=O)O

These compounds were tested against Cytochrome P450 2D6 (Homo sapiens) (UniProt P10635) (assay: Cytochrome panel assay with activity outcomes). Conditions: recombinant CYP, pro-luciferin dealkylation, luminescence, p450-cyp2d6; series mostly up to 57.1 µM; activity, negative = inhibition: at the top concentration.
% is scaled to controls: 0 for no effect and ±100 for the full control effect.

Sequence of Cytochrome P450 2D6 (Homo sapiens) (P10635 whole entry, looked up): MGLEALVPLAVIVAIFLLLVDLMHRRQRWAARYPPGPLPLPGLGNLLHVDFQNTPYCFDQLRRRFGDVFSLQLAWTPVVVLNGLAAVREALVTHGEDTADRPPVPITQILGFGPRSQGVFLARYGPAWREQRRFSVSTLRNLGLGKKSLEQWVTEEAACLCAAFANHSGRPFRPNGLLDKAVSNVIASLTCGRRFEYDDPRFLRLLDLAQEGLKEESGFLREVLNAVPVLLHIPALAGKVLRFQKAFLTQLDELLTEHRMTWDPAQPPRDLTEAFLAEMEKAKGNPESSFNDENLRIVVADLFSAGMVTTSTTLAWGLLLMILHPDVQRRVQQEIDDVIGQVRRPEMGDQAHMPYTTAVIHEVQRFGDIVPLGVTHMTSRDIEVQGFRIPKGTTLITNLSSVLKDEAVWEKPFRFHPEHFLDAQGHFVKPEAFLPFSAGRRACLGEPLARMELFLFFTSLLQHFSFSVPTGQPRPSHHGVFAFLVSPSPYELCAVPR

Row | Structure (SMILES) | activity, negative = inhibition | AC50
1 | N#Cc1c(N)nc2c(c1-c1cccc(O)c1)CCCCCC2 | -22.4% (inactive) | –
2 | O=C1OCCC1Sc1nnnn1-c1ccccc1 (configuration not stated) | -7% (inactive) | –
3 | Cc1cccc(CCNc2nc3ccccc3n3nnnc23)c1 | -2.97% (inactive) | –
4 | Cc1c(NC(=O)Cn2ccc([N+](=O)[O-])n2)c(=O)n(-c2ccccc2)n1C | 23.1% (inactive) | –
5 | CN(/C=C/C(=O)C(F)(F)F)Cc1ccccc1 | 0.82% (inactive) | –
6 | Cc1ccnc2nc(C(=O)OCC(=O)Nc3ccc4c(c3)OC(F)(F)O4)nn12 | -21.3% (inactive) | –
7 | Cc1cnc(CNc2cc(-c3cccc(C#N)c3)ncn2)cn1 | 4.2% (inactive) | –
8 | O=C(COc1ccccc1-c1ccccc1)N/N=C/c1cccc2ccccc12 | -20.7% (inactive) | –
9 | O=c1c(-c2cc(F)cc(F)c2)nc2cnc(N3CCNCC3)nc2n1C1CC1 | -10.9% (inactive) | –
10 | CC(=O)N[C@@H](Cc1c[nH]c2ccccc12)C(=O)OCc1cc(C(F)(F)F)cc(C(F)(F)F)c1 | – | inactive
11 | C=CCNC(=O)c1ccccc1Cl | -3% (inactive) | –
12 | O=S(=O)(c1ccccc1)N1CCC2(CC1)CN(Cc1nccs1)C2 | 1.8% (inactive) | –
13 | NNC(=O)CNc1cccc(Br)c1 | -9.21% [at 11.4 µM] (inactive) | –
14 | Oc1ccccc1C(Sc1nc2ccccc2s1)Sc1nc2ccccc2s1 | -20.9% [at 11.4 µM] (inactive) | –
15 | Cn1c([N+](=O)[O-])cnc1COC(N)=O | 1.78% [at 25.6 µM] (inactive) | –
16 | N[C@@H](C(=O)O)c1ccc(C(=O)O)c(C(=O)O)c1 | – | 7.94 µM (active) and inactive
17 | Cc1ccc(S(=O)(=O)N[C@H](CN)C(=O)O)cc1 | 3.02% [at 11.4 µM] (inactive) | –
18 | CCOC(=O)N1CCN(C(=O)CNS(=O)(=O)c2cccs2)CC1 | -18.3% (inactive) | –
19 | CC(C)NC(=O)N1CCN(c2ccncc2S(=O)(=O)N2CCOCC2)CC1 | 1.71% (inactive) | –
20 | C/C(=N\NC(=O)c1ccccc1C)c1ccc(NC(=O)c2cccs2)cc1 | -5.07% (inactive) | –
21 | CCc1ccc(C(=O)CN(C#N)c2nc(C)cc(C)n2)cc1 | – | 6.31 µM (active)
22 | O=C(O)c1ccc2c3c1cccc3c(=O)n1c3ccccc3nc21 | – | 15.8 µM (active)
23 | C[N+]1(CCCC[N+]2(C)CCCCCCC2)CCCCCCC1 | -7.84% [at 11.4 µM] (inactive) | –
24 | CC[C@H](C(=O)c1cccs1)C(O)(C(F)(F)F)C(F)(F)F | – | 3.16 µM (active)
25 | C=CCN(CC=C)C(=S)Nc1ccccc1 | -8.91% (inactive) | –
26 | O=C(O)/C(=C\c1ccccc1)c1ccccc1 | -2.29% [at 11.4 µM] (inactive) | –

Row | Structure (SMILES) | activity, negative = inhibition | AC50
27 | CCOC(=O)N1CCN(C(=O)c2ccc(OC)c(OC)c2)CC1 | – | inactive
28 | CCCC(=O)Nc1nc2n(n1)C(c1ccccc1)CC(=O)N2 (configuration not stated) | 22.6% (inactive) | –
29 | COc1ccc(OC)c(-c2cc(C(=O)O)c3cc4ccccc4cc3n2)c1 | – | 3.98 µM (active)
30 | CN(C)C(=O)CCc1nc(-c2ccc(C(C)(C)C)cc2)no1 | 6.51% (inactive) | –
31 | CC1(C)CC(=O)C2=C(C1)N(Cc1cccnc1)C(=O)C2(NC(=O)c1cccnc1)C(F)(F)F (configuration not stated) | 12.6% (inactive) | –
32 | Cc1ccc2nc(SCc3nnc(-c4ccccc4[N+](=O)[O-])o3)c(C#N)cc2c1 | -4.06% (inactive) | –
33 | Nc1ccc(S(=O)(=O)Nc2nccs2)cc1 | 5.42% [at 25.6 µM] (inactive) | –
34 | O=S(=O)(O)CCCc1cccc2ccccc12 | 7.84% [at 11.4 µM] (inactive) | –
35 | Cc1cccc(Nc2ccccc2C(=O)OCC(=O)NCc2ccco2)c1C | -14% (inactive) | –
36 | O=C(O)C1CCCN1C(=O)OCc1ccccc1 (configuration not stated) | -3.43% (inactive) | –
37 | COC(=O)CNC(=O)C(C)NC(=O)CNC(=O)OCc1ccccc1 (stereo not drawn) (Cbz-Gly-[ξA]-Gly-OMe) | 25.8% (inactive) | –
38 | C[n+]1cc(-c2ccccc2)n2c1CCCCC2 | -26.8% (inactive) | –
39 | CC(=O)N1N=C(c2cccc([N+](=O)[O-])c2)OC1c1ccc(Cl)cc1Cl (configuration not stated) | -23.4% (inactive) | –
40 | C[C@@H](C(=O)NCc1ccc(S(C)(=O)=O)cc1)[C@H]1C[C@]1(C)[C@H](NC(=O)OCc1ccccc1)c1ccccc1 | – | 0.398 µM (active)
41 | C=CC(C)(C)c1[nH]c2ccccc2c1C1=C(O)C(=O)C(c2c[nH]c3c(CC=C(C)C)cccc23)=C(O)C1=O | – | 0.00631 µM (active)
42 | O=C(c1cc(O)c(O)c([N+](=O)[O-])c1)c1ccccc1F | 0.213% (inactive) | –
43 | CCC(=O)N1CCc2cc(S(=O)(=O)NC(C(=O)NCc3ccc(F)cc3)C(C)C)ccc21 (configuration not stated) | 0.907% (inactive) | –
44 | O=C(Nc1cccc(OC(=O)c2cccnc2)c1)c1cccnc1 | -10.6% (inactive) | –
45 | CCOC(=O)c1c(C(C)(C)C)oc2ccc(O)cc12 | – | 14.1 µM (active)
46 | CS(=O)(=O)N1CCC[C@@]2(CCN(C(c3ccccc3)c3ccccc3)C2)C1 | – | 3.98 µM (active)
47 | Cc1sc2ncn(CC(=O)NCCCC(=O)N3CCN(c4ncccn4)CC3)c(=O)c2c1C | 0.039% (inactive) | –
48 | CC(C)c1ccc(/C=C2\C=C(c3ccc4ccccc4c3)OC2=O)cc1 | 2.54% [at 11.4 µM] (inactive) | –
49 | COC(=O)c1sccc1NC(=O)CSc1cc(Cl)ccc1Cl | -7.42% (inactive) | –
50 | NNC(=O)c1nn(-c2ccc(Cl)cc2)ccc1=O | -1.71% (inactive) | –
51 | CC(C)CN(C)c1nc(N)c(C(=O)N=C(N)N)nc1Cl | – | 39.8 µM (active)
52 | COCCNC(=O)c1onc(CSc2ccccc2F)c1C(=O)O | -3.48% (inactive) | –

Row | Structure (SMILES) | activity, negative = inhibition | AC50
53 | COc1ccc(/C(O)=C2/C(=O)C(=O)N(Cc3cccnc3)C2c2ccco2)cc1OC (configuration not stated) | -4.18% (inactive) | –
54 | CN(NC(=O)NN)c1ncc(C(F)(F)F)cc1Cl | -8.29% (inactive) | –
55 | CCn1c(-c2ccccc2Cl)nn(CC(=O)Nc2ccccc2OC)c1=S | -8.99% (inactive) | –
56 | Cc1nc(-c2cccnc2)sc1C(=O)Nc1ccc(F)cc1F | -13.3% (inactive) | –
57 | COC(=O)C1=C(NC(=O)c2cccs2)CCS1 | 12.9% (inactive) | –
58 | CC1(C(=O)CSc2nc3ccccc3s2)CCC(=O)O1 (configuration not stated) | -9.32% (inactive) | –
59 | Cc1nc2cncnc2n(Cc2ccc(F)cc2)c1=O | -4.78% (inactive) | –
60 | Cc1nn(Cc2c(F)c(F)c(F)c(F)c2F)c(C)c1NC(=O)c1c(-c2ccccc2)nn(-c2ccccc2)c1C | 3.5% (inactive) | –
61 | N[C@@H](Cn1cc(I)c(=O)n(Cc2ccc(C(=O)O)cc2)c1=O)C(=O)O | – | 2.51 µM (active)
62 | Cc1c(-c2c(C#N)c(N)nc3c2CCCCCC3)cnn1C | -4.87% (inactive) | –
63 | CCOC(=O)C1CCCN(C(=O)CCCOc2cc(=O)n(C)c3ccccc23)C1 (configuration not stated) | -22.4% (inactive) | –
64 | C=CCNc1nc(Cl)nc(Nc2ccc(OC)cc2)n1 | -1.99% (inactive) | –
65 | CCCCC(=O)N/N=C(\C)CC(=O)Nc1cc(Cl)ccc1OC | -15.1% (inactive) | –
66 | O=C(N/N=C1\CCCc2ccccc21)c1ccc([N+](=O)[O-])cc1Cl | 3.67% (inactive) | –
67 | Cc1ccc(-c2csc3ncnc(NCCN4CCOCC4)c23)cc1 | – | 2.82 µM (active)
68 | OC(CN1CCCCC1)CN1CCCCC1 | 2.59% (inactive) | –
69 | Clc1ccccc1-c1ccc2ncnc(NCCN3CCOCC3)c2c1 | – | 10 µM (active)
70 | CCCCCOC(=O)c1c(N)n(CCOC)c2nc3ccccc3nc12 | – | 25.1 µM (active)
71 | Cc1cc(C)c(NC(=O)C(C)Sc2nnc(-c3ccco3)n2-c2ccccc2)c(C)c1 (configuration not stated) | -4.41% (inactive) | –
72 | C[C@@H]1O[C@H]2C3=C(C(=O)[C@H]4O[C@@H]4[C@H]3O)[C@@H]1[C@@H]1[C@@H](C)OC=C3[C@H](O)[C@H]4O[C@@H]4/C(=N\OCc4ccccc4)[C@]312 | -8.47% [at 11.4 µM] (inactive) | –
73 | COc1ccccc1NC(=S)NNC(=O)c1c(Cl)c(C)nn1C | -7.8% (inactive) | –
74 | O=C(NCC1CCCO1)c1ccc2c(=O)n(Cc3ccco3)c(SCC(=O)N3CCCC3)nc2c1 (configuration not stated) | -11.9% (inactive) | –
75 | COc1cccc(-c2[nH]nc3c2C(c2ccsc2)C(C#N)=C(N)O3)c1 (configuration not stated) | -20.1% (inactive) | –
76 | Cc1ccc(C2C3=C(CCCC3=O)Nc3nc(SCC(=O)NCc4ccco4)[nH]c(=O)c32)cc1 (configuration not stated) | -12.2% (inactive) | –
77 | CCOc1cc(S(=O)(=O)N(Cc2ccccc2)Cc2ccccc2)c(OCC)cc1-n1cnnn1 | -10.1% (inactive) | –
78 | CC(C)C(=O)C(C)(C)CCc1ccccn1 | 8.85% [at 11.4 µM] (inactive) | –

Row | Structure (SMILES) | activity, negative = inhibition | AC50
79 | Cc1ccc(OCC(=O)NNC(=O)CCc2ccccc2)cc1 | 15.7% (inactive) | –
80 | CCN1CCCC1CNC(=O)CCNC(=O)c1cc(OC)c(OC)c(OC)c1 (configuration not stated) | 12.3% (inactive) | –
81 | CC(C)(C)NC(=O)C(=O)N/N=C/c1ccc(Br)cc1 | -2.47% (inactive) | –
82 | CN1CCN(c2ccc([N+](=O)[O-])cc2S(=O)(=O)N2CCOCC2)CC1 | -7.09% (inactive) | –
83 | Cc1noc(C)c1C(=O)N1CCC2(CC1)CN(c1ncccn1)C2 | – | inactive
84 | N#Cc1ccc(CN2CC[C@@]3(CCCN(C(=O)c4cc(C(F)(F)F)cc(C(F)(F)F)c4)C3)C2)cc1 | – | inactive
85 | c1ccc(-c2nc(CSc3n[nH]c(-c4cccs4)n3)cs2)cc1 | – | 1.12 µM (active)
86 | Cc1nn(-c2ccccc2)c(Cl)c1C(=O)Nc1c(C)n(C)n(-c2ccccc2)c1=O | 6.41% (inactive) | –
87 | CCn1c(SCC(=O)OC)nc2sc3c(c2c1=O)CCC3 | -18.7% (inactive) | –
88 | O=C(CCl)Nc1ccc(Oc2cnc3ccccc3n2)cc1 | -6.66% (inactive) | –
89 | C[C@@H]1/C=C\CC(=O)OC[C@H](C)C(=O)N[C@@H](C)C(=O)OC1 | -1.56% [at 11.4 µM] (inactive) | –
90 | Cc1ccc(-c2nc3ccccc3o2)cc1NC(=O)Cc1cccs1 | – | inactive
91 | CC(=O)N(/N=C1\Sc2ccccc2C1=O)c1ccccc1C | 14.4% (inactive) | –
92 | COc1cccc(Nc2ncc3nc(C)c(=O)n(CCC#N)c3n2)c1 | -5.84% (inactive) | –
93 | COc1ccccc1CNc1cc(-c2cccnc2)ncn1 | – | 5.01 µM (active)
94 | COc1ccc(S(=O)(=O)N(CCc2ccccc2)CC(=O)N2CCOCC2)cc1 | -14.5% (inactive) | –
95 | CS(=O)(=O)N1CCC2(CCCN(c3ncccn3)C2)CC1 | – | 15.8 µM (active)
96 | COc1ccc(S(=O)(=O)N2CCc3ccccc3C2)cc1OC | 26.5% (inactive) | –
97 | CCOC(=O)/C(C#N)=C1/C=CN(C)C=N1 | 16.9% (inactive) | –
98 | Cn1c(SC2=CS(=O)(=O)c3ccccc32)nc2ccccc21 | 1.48% (inactive) | –
99 | O=C(Nc1ccn(Cc2ccccc2F)n1)c1ccc(COc2cc(Cl)ccc2Cl)o1 | -11.3% (inactive) | –
100 | Cc1cccc(NC(=S)NNC(=O)CC(C)O)c1C (configuration not stated) | -3.05% (inactive) | –
101 | CCN(Cc1cc(Cl)cc(C)c1O)Cc1c(O)ccc2ccccc12 | – | 1.26 µM (active)
102 | c1cncc(-c2cncnc2-n2ccnc2)c1 | -0.954% (inactive) | –
